Potency data for 40 compounds are collected here from PubChem BioAssay AID651789 (National Center for Advancing Translational Sciences (NCATS), 2012).

Results filed as inconclusive are left out. Where a call stands in place of a potency, no number is given. Activity calls are given as the source filed them. Calls come from the whole dose curve; as a rule, active = well fitted inhibition curve with a large enough effect; inconclusive = small, poorly fitted or top-dose-only effect; inactive = no such curve, though single readings can be large or run the other way.
Potency is the fitted concentration of half-maximal effect.

The nature of the assay: Acumen qHTS Assay for Inhibitors of the mTORC1 Signaling Pathway in WT MEF Cells: Hit Validation. Note: nearly all actives have a fitted effect of over 60% in size. To be noted: Acumen imaging; series mostly up to 37.3 µM. The source says: The mammalian target of rapamycin (mTOR) is an intracellular serine/threonine kinase Aberrant regulation of mTOR signaling plays a causative role in a number of human diseases, including cancer, benign tumors such as lymphangioleiomyomatosis (LAM) and Tuberous Sclerosis Complex (TSC), and metabolic diseases such as diabetes and obesity. This project aims to identify inhibitors of ribosomal protein S6 (rpS6) phosphorylation. The phosphorylation of rpS6 is a key event downstream of mTOR activation. The assay uses a phospho-specific antibody of phospho-rpS6 to detect inhibitors of mTOR activation. Mutations in the Tsc1 and Tsc2 genes are the underlying genetic lesions responsible for TSC, causing constitutive activation of the mTORC1 pathway and leading to profound effects on cell metabolism. Aberrant metabolism in cancer has recently received significant attention as a target to develop therapeutic agents in the treatment of cancer.1 As Tsc2-/- cells have lost the ability to respond to energy and growth factor deprivation, these cells are unable to properly down regulate cellular biosynthetic processes in response to metabolic stress, and are thus extremely sensitive to glucose deprivation-induced death.2 A central goal of this project is to explore the unique cell survival and metabolic properties of cells with Tsc1 or Tsc2 by screening for compounds that selectively target the Tsc2-/- MEFs by screening both Tsc2-/- and WT MEF cell lines. We hope to better understand these aspects of TSC physiology in order to exploit them for therapeutic benefit.
NIH Molecular Libraries Probe Production Centers Network [MLPCN]
NIH Chemical Genomics Center [NCGC]
Assay Submitter (PI): Blenis, John; Harvard University
For quantitative high throughput analysis of mTORC1 signaling, we developed a cell-based assay for immuno-fluorescence based detection of rpS6 phosphorylation on the Acumen Explorer that will be used a platform for the primary small molecule screen. Mouse embryonic fibroblasts (MEFs) are cultured in 1536-well plates using DMEM + 10% FBS. Twenty-four hrs after plating, test compounds (solubilized in DMSO) are delivered and incubated with the cells for 24 hrs at 37 degree Celsius. Following the incubation, media with compound is aspirated and the cells are fixed in 4% paraformaldehyde (PFA) containing PBS + 0.2% TX-100. Next, PFA is aspirated, cells are washed two times with PBS plus 0.2% TX-100 and the cells are blocked for 1 hr at room temperature (blocking buffer: LiCOR Blocking Buffer plus 0.2% TX-100). This is followed by aspiration and staining with Alexa-488 conjugated-phospho-rpS6 Ser235/236 antibody for 2 hours at room temperature (Cell Signaling Technology # 4803, 1:50 dilution in blocking buffer). Cells are washed two times with PBS plus 0.2% TX-100, and stained with 10 uM propidium iodide (PI) for 20-25 minutes for cell number measurement (1:500 dilution of Hoescht staining is also added for IN Cell imaging). The plates are scanned on the Acumen Explorer laser scanning instrument (TTP Labtech) using the 488nm laser for simultaneous excitation of the Alexa-488 and PI. […] Fluorescence emission from the PI stain is selected using a 575-640 nm band pass filter. The normalized phospho-S6 staining is calculated as the ratio of the integrated Alexa 488 intensity divided by the integrated PI intensity for the single concentration rapamycin control (7.5 nM) and DMSO columns. […] Inhibition of the pathway is defined based on the normalized phospho-S6 intensity in rapamycin treated cells. Active cells are defined as those with a normalized phospho-S6 staining above this threshold, and each treatment is reported as the % positive cells in the well, where thresholds are defined by selecting wells with the highest and lowest signal and differentiating between the % non-active and % active populations. In addition to the pathway specific phospho-S6 endpoint, the number of PI stained cells from the Acumen is recorded as a measure of cell viability. […]
(In general: In qHTS, concentration-response curves come from the screen itself.)
Regarding `CCOC(=O)c1c(NC(=O)c2nc(S(C)(=O)=O)ncc2Cl)sc(C(C)=O)c1C`, the Potency is 2.07 µM (active).
As for `Cc1nnc(C(=O)NC(C)(C)c2nc(C(=O)NCc3ccc(F)cc3)c(O)c(=O)n2C)o1`, the entry is “inactive”.
For the compound `COc1ccc(S(=O)(=O)NCCc2csc3nc(-c4ccc(Cl)cc4)nn23)cc1C`, the Potency entry is “inactive”.
As for `CC(C)(C)C1CCc2c(sc(NC(=O)C3c4ccccc4Oc4ccccc43)c2C(N)=O)C1` (stereo not given), the entry is “inactive”; as for `Cc1cccc(CSc2cn(CC(=O)N3CCCCCC3)c3ccccc23)c1`, “inactive”; as for `CCOC(=O)c1ccc(N2C(=O)c3n[nH]c(-c4cccs4)c3C2c2cccc(F)c2)cc1` (stereo not given), “inactive”.
With `CCN(c1ccccc1)S(=O)(=O)c1ccc(NC(=O)c2nc(S(C)(=O)=O)ncc2Cl)cc1`, the Potency is 1.04 µM (active).
As for `Cc1ccc(-c2nnc(Nc3ccc(O)cc3)c3ccccc23)cc1S(=O)(=O)N1CCCCC1`, the entry is “inactive”; as for `Cc1cccc(-n2cnc3cc(C(=O)NC4CCCCCC4)ccc32)c1`, 5.21 µM (active); as for `O=C(CCCn1ccc2cc(S(=O)(=O)N3CCCC3)ccc21)NCc1ccc(Cl)cc1`, “inactive”.
With `COc1ccccc1N1CCN(Cc2cc(COC(C)C)c3cccnc3c2O)CC1`, the Potency was 2.93 µM (active).
With `CC(C)c1nnc(NC(=O)c2nc(S(=O)(=O)Cc3ccccc3)ncc2Cl)s1` the figure was 5.21 µM (active).
With `CCOc1ccc(C(=O)NCCc2sc(-c3ccc(C)cc3)nc2C)cc1` the entry was “inactive”.
As for `CC1=Nc2cc(C(=O)NC3CCCC3)ccc2Sc2ccc(Cl)cc21`, the figure is 0.826 µM (active).
For the compound `Cc1ccc(C(=O)c2cn(CC(=O)NCc3ccccc3Cl)c3nc(C)ccc3c2=O)cc1`, the Potency entry was “inactive”.
As for `Cc1cccc(NC(=O)c2c(NC(=O)C(F)(F)F)sc3c2CCCCC3)c1`, the entry is “inactive”; as for `CC(=O)Nc1cccc(NC(=O)C(=O)NCCc2sc(-c3ccccc3)nc2C)c1`, 7.36 µM (active); as for `Cc1ccc(NC(=O)CCNS(=O)(=O)c2cccc3nonc23)cc1Cl`, “inactive”.
With `Cn1nc(-c2ccc(OCC(=O)Nc3ccccc3)cc2)c2ccccc2c1=O` the entry was “inactive”; with `CCOC(=O)c1ccc2ncc(C(=O)OCC)c(NCCc3ccc(OC)c(OC)c3)c2c1`, “inactive”; with `COc1cc(NC(=O)c2cccc3c2C(=O)N(C2CCCCC2)C3)cc(OC)c1OC`, “inactive”.
As for `Cc1ccc(C)c(S(=O)(=O)NCC(c2ccco2)S(=O)(=O)c2ccc(F)cc2)c1` (stereo not given), the entry is “inactive”; as for `Cc1cc(C)c(NC(=O)c2sc3nc(C)cc(C)c3c2NC(=O)c2ccccc2)c(C)c1`, “inactive”.
`COc1ccc(-n2ncc3c(NCCCOC(C)C)ncnc32)cc1`: the Potency result was “inactive”.
As for `CCS(=O)(=O)c1oc(-c2ccc(F)cc2)nc1S(=O)(=O)c1ccc(Br)cc1`, the Potency was 4.65 µM (active).
As for `CCc1nn(CC(=O)NCc2ccccc2Cl)c(=O)c2cccn12`, the entry is “inactive”; as for `Nc1nc(Nc2ccccc2F)sc1C(=O)c1ccc(Cl)cc1`, “inactive”; as for `Cc1cccc(C(=O)Nc2c(C(=O)NCc3ccc(Cl)cc3)sc3nc(C)cc(C)c23)c1`, “inactive”.
With `COc1ccc(CC(=O)Nc2sc3c(c2C(=O)Nc2ccccc2)CCCCC3)cc1` the figure was 13.1 µM (active).
As for `FC(F)(F)c1cccc(Nc2c3c(nc4ccc(Cl)cc24)CCC3)c1`, the figure is 16.5 µM (active); as for `Cn1nc(-c2ccc(OCC(=O)Nc3ccc(Cl)cc3)cc2)c2ccccc2c1=O`, “inactive”.
For `COc1ccc(Oc2nc3c(C)cccn3c(=O)c2/C=C(\C#N)c2nc3ccccc3[nH]2)cc1`, the Potency entry is “inactive”.
With `CCOc1ccc(NC(=O)CN2C(=O)C(c3ccc(Cl)cc3)=NC2(C)C)cc1` the entry was “inactive”; with `CCn1c(CN2CCC(C)CC2)nc2cc(NC(=O)c3ccccc3[N+](=O)[O-])ccc21`, “inactive”.
As for `CS(=O)c1ccc(-c2nc(-c3ccc(F)cc3)c(-c3ccncc3)[nH]2)cc1` (stereo not given), the entry is “inactive”.
Take `CN(C)c1ccc(NC(=O)Cn2cc(S(=O)(=O)Cc3ccccc3Cl)c3ccccc32)cc1`: the Potency was 13.1 µM (active).
As to `CCCN1C(=O)C(Cc2nc3ccccc3c(=O)n2CC)c2ccccc21` (stereo not given), the Potency entry was “inactive”.
As to `Fc1ccc(Nc2nc3nonc3nc2Nc2cccc(C(F)(F)F)c2)cc1`, the Potency was 5.21 µM (active).
As for `CN1CCN(C2(CNC(=O)c3ccc(C(C)(C)C)cc3)CCCCC2)CC1`, the entry is “inactive”; as for `O=C(NCc1ccccc1)c1ccc2c(c1)N(Cc1ccccc1F)C(=O)c1ccccc1S2=O` (stereo not given), “inactive”.
